# Source: PubChem BioAssay
# NPYLR7 agonist – activates Aedes aegypti NPYLR7 receptor; HEK293T NPYLR7/Galpha15, GCaMP6s calcium fluorescence; activation, % at 10 µM; 270,000 compounds, 0.15% hits; in the data active means activation above about 40%;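 further: 0% = vehicle and 100% = reference agonist at the receptor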
# hcGAS lum – human cGAS inhibition. recombinant h-cGAS, ATP depletion, Kinase-Glo luminescence. inhibition, % at 12.5 µM. Q8N884. 290,000 compounds, 0.081% hits. AID 1259398;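 further: 0% = vehicle reaction and 100% = reaction without DNA for no activity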
# mcGAS inh – blocks mouse cGAS activity; Q8C6L5; recombinant cGAS, Kinase-Glo ATP depletion luminescence; inhibition, % at 12.5 µM; 160,000 compounds, 0.15% hits;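 further: 0% = negative control wells and 100% = reference inhibitor with no enzyme activity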
# Target sequence (Q8C6L5 whole entry, looked up): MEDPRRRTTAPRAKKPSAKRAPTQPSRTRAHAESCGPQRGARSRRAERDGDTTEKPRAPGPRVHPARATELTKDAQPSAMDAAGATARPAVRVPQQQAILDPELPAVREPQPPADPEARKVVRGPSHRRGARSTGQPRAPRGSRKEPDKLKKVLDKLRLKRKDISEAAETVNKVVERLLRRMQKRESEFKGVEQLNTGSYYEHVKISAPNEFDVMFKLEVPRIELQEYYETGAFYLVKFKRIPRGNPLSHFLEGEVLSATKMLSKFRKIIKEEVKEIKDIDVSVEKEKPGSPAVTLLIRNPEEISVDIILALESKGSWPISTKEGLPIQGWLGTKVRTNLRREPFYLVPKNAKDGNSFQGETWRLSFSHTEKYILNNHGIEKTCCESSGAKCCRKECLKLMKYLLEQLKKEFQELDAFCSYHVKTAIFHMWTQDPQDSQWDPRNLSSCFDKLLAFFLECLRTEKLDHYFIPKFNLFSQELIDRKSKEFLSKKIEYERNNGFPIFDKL
# An asterisk follows results filed as active; · = no result given; ! = not active in a repeat. The list is not random: actives were taken first. Their share in the collection is about 0.3%. Unless noted, no stated cut-off is given here; in the data, active means inhibition above about 40%; inactive means the rest.
SMILES,NPYLR7 agonist,hcGAS lum,mcGAS inh
Cc1ccc(-n2ncc3c(=O)n(NC(=O)c4ccc(OC(C)C)cc4)cnc32)cc1C,13,4,·
O=[Si]=O,-3,-9,42*
O=C(C1CCC(CNc2c(N3CCCCC3)c(=O)c2=O)CC1)N1CCN(C2CCCC2)CC1 (stereo unspecified),4,-11,-3
C=CCN1C=CC(=CC=C(C#N)C#N)C=C1,72*,-4,·
COc1cc(C=C2COc3ccccc3C2=O)ccc1OCc1ccccc1,-4,-5,12
O=C(CN1CCOCC1)N1N=C(c2ccccc2Cl)CC1c1ccc2c(c1)OCO2 (stereo unspecified),-3,-2,-4
CC(=O)NC1=NN(C(C)=O)C2(S1)C(=O)N(C(C)=O)c1ccc(F)cc12 (stereo unspecified),0,-3,·
O=C(c1ccccc1)c1ccc2c3c(cccc13)C(=O)N(c1ccccc1)C2=O,-15,4,1
COc1cc(C=C2COc3ccccc3C2=O)ccc1OCC#N,0,-5,38
Nc1ccc(O)c(C(=O)O)c1,-7,-4,·
CC1(C)CC(=O)C2C(=Nc3[nH]c(=S)[nH]c(=O)c3C2c2ccc3c(c2)OCO3)C1 (stereo unspecified),43*,-6,-4
COc1ccccc1OCCCOc1ccc(Br)cc1Cl,60*,1,·
O=C(Nc1ccc(NC2CCCCC2)cc1)c1nccc2ccccc12,1,-4,·
Cc1ccc2c(c1)CCCN2CC(=O)N(CCC(N)=O)c1ccccc1,100*,3,3
CC(=O)Nc1cccc(NC(=O)CSc2nc3c(-c4ccccc4)c(C)nn3c(=O)[nH]2)c1,5,28,-4
CC(C)OC(=O)C(C(=O)C(F)(F)F)c1cc(NS(=O)(=O)c2ccccc2)ccc1O (stereo unspecified),5,-7,·
CCC(C)[n+]1c(C)cc(C=C2Sc3ccccc3N2CC)cc1C (stereo unspecified),78*,-4,·
O=C(C1CC2(CCNCC2)CN1)N1CCCN(CCCc2ccccc2)CC1 (stereo unspecified),5,0,·
COc1ccc(S(=O)(=O)Oc2cccc(CN(C(=O)Nc3ccccc3OC)C3CC3)c2)cc1,-4,-2,42*
COc1cc(/C=C2\C(=N)N3N=CSC3=NC2=O)cc(Br)c1OC(=O)c1ccco1,49*,6,·
O=c1oc(-c2ccccc2Br)nc2ccccc12,19,-2,-5
Cc1cccc2ncc(C(=O)N3CCC4(CCNC(=O)CC4)CC3)c(=O)n12,13,-2,·
CCNC(=O)C1(C)CCCN1C(=O)c1ccc2ccccc2c1 (stereo unspecified),2,-7,-5
O=[N+]([O-])c1ccc2c(c1)S(=O)(=O)C=C2,8,2,86*
OC[C@H]1O[C@@H](n2cnc3c(NC4CCCC4)ncnc32)C(O)[C@H]1O (stereo partly specified),20,-1,-3
SMILES,NPYLR7 agonist,hcGAS lum,mcGAS inh
OC1c2ccccc2-c2c3c(cc4c2C1NCC4)OCO3 (stereo unspecified),12,42*,44*
Cc1ccc(NC(=O)C2CCCN2C(=O)c2ccco2)nc1 (stereo unspecified),-1,-3,·
CNN=Cc1cc(Br)cc(Br)c1O,25,11,13
CCCc1nn2c(N)c(C=C3C=C(Cl)C(=O)C(Cl)=C3)c(=O)nc2s1,51*,25,52*
COc1ccc(NC(=O)CN2C(=O)c3ccccc3NC23CCN(C)CC3)cn1,49*,-12,·
COc1ccc2nc3cc(Cl)ccc3c(Nc3cc(CN4CCCC4)c(O)c(CN4CCCC4)c3)c2n1,3,45*,·
CC(Cn1ccnc1)NC(=O)c1ccccc1N(C)C(=O)c1cccs1 (stereo unspecified),5,-2,·
O=C(COC(=O)C=Cc1ccco1)COC(=O)C=Cc1ccco1,-15,16,·
CCN1CC=C2C(C#N)C(=N)C(C#N)(C#N)C(c3cccs3)C2C1 (stereo unspecified),50*,0,-2
COc1cc(C(=O)C=Cc2ccc(C#N)cc2)ccc1O,1,-10,64*
N#CC1C(=N)Oc2c(sc3ccccc23)C1c1ccc(C(F)(F)F)cc1 (stereo unspecified),6,-7,-6
O=C1CN(/N=C\c2ccc(-c3ccc([N+](=O)[O-])cc3)o2)C(=O)N1,-10,-2,-4
COc1cc(CN2C(=O)C(C)ON=C2C2CC2)cc(OC)c1 (stereo unspecified),8,-3,·
Cc1c(NC(=O)Cc2ccccc2NS(C)(=O)=O)n[nH]c1C1CC1,6,-8,·
Cc1nc(-c2ccsc2)sc1C(=O)NCc1ccccc1,0,-5,-7
N#CC(=Cc1c(F)c(F)c(F)c(F)c1F)c1ccccn1,99*,-1,-4
CSCCCNC(=O)C1CCC(=O)N(Cc2ccccn2)C1 (stereo unspecified),7,-10,·
COCCCN1C(=O)N(Cc2ccccc2)C(=O)C12CCN(Cc1c(F)cccc1Cl)CC2,18,-20,-8
O=C(CCC1CCCN(C(=O)C2CCOCC2)C1)NCc1ccccc1F (stereo unspecified),2,1,·
Cc1nc(CCNC(=O)c2cc(C(C)C)on2)sc1C,0,-4,·
N#Cc1cc(I)c(O)c([N+](=O)[O-])c1,-7,67*,·
O=C(NCCCn1nc(-c2cccnc2)ccc1=O)c1ccc(Cl)cc1Cl,10,-9,·
COc1cc(Br)c(O)c(/C=N\n2c(C)n[nH]c2=S)c1,134*,10,·
CCCc1nc(C(=O)NCc2cccnc2-n2cncn2)cs1,15,-10,-16
O=C(NCCNc1nc(-c2ccc(F)cc2)nc2ccccc12)c1ccco1,1,-6,-8
SMILES,NPYLR7 agonist,hcGAS lum,mcGAS inh
NS(=O)(=O)c1ccc(CCN2C(=O)c3cccc4cccc(c34)C2=O)cc1,-4,1,-2
O=C(NC1CCc2[nH]c3ccc(Br)cc3c2C1)C1CC=CCC1 (stereo unspecified),26,-7,-8
N#Cc1ccccc1NC(=O)c1n[nH]c([N+](=O)[O-])c1Br,-3,44*,·
CC(SCC1CCCO1)C(=O)Nc1ccc2c(c1)CCC2 (stereo unspecified),12,-10,-7
COC(=O)c1ccccc1S(=O)(=O)NC(C)c1ccc(C)o1 (stereo unspecified),2,-9,·
CCc1nn(C(C)C(=O)NC)c(=O)c2cc3occc3n12 (stereo unspecified),7,-5,-4
COc1cc(C=C(C#N)S(=O)(=O)c2cc(Cl)ccc2Cl)cc(OC)c1,2,2,·
CNc1cc(-c2ccc(CN3CCCCC3)cn2)c2cc[nH]c2n1,21,60*,-6
N#C/C(=C/c1ccc(N2CCCCC2)o1)c1cccc(F)c1,63*,-1,·
O=C1NC(=S)SC1=Cc1ccc(F)cc1,2,15,38
Cc1ccc(NC(=O)C2CSCN2C(=O)c2ccoc2C)c(C)c1 (stereo unspecified),12,-10,·
CC(C)(C)NC(=O)CN1CCNCC1,1,-3,·
COC(=O)c1cccc(COC(=O)c2ccc(Br)o2)c1,-6,6,-1
COc1cc2c(cc1-c1nccn1C(C)c1ccc(-n3cncn3)cc1)OCO2 (stereo unspecified),·,-3,·
CN(C)CCc1cc2c(c3c1ccc1ccccc13)OCO2,2,70*,56*
C#CCOCC(O)CN(Cc1ccc(F)cc1)Cc1ccc2c(c1)OCO2 (stereo unspecified),9,-4,77*
